# Compound activity deposited in PubChem BioAssay by National Center for Advancing Translational Sciences (NCATS).
# An excerpt weighted towards active compounds, which were near 5.3% of everything screened.
# HCV inh = inhibitors of hepatitis C virus infection; 3.4% of 340,000 active; Huh7.5.1 HCVcc-Cre infection, luciferase reporter, 44 h; Potency, µM (titrated, usually from 41.8 µM), actives largely listed as inhibitors; AID 651820; active = well fitted inhibition curve with a large enough effect; inconclusive = small, poorly fitted or top-dose-only effect, or another doubt; inactive = no such curve, though single readings can be large or run the other way
#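 Infectious HCVcc-Cre (~0.5 moi) was added to cells just after compound, with cells seeded 4 h earlier at 1,000 per well. Luciferase activity after 44 h culture reported infection; substrate was incubated 15 min at room temperature before reading.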
# FMDV inh = foot and mouth disease virus antiviral activity | FMDV antiviral cell-based qHTS | Potency, µM (doses to about 57.9 µM), usual class: inhibitors | 1.2% of 410,000 active | AID 1159524; calls by dose curve; tested in HEK293T cells; note: read-out not given here; nearly all actives have a fitted effect of over 45% in size
# VACV Venus inh = inhibitors of vaccinia virus (Venus reporter); Vaccinia virus Venus reporter expression, fluorescence; Potency, µM (highest dose often 36.5 µM), actives largely listed as inhibitors; 0.46% of 330,000 active; calls by dose curve; tested in A549 cells; note: nearly all actives have a fitted effect of over 30% in size
# LASV entry inh = inhibitors of Lassa virus binding or cell entry. Potency, µM (doses to about 37.9 µM), hits mostly inhibitors. Lassa virus pseudotype entry inhibition, cell reporter. 1.2% of 300,000 active; calls by dose curve; tested in HEK293 cells; note: nearly all actives have a fitted effect of over 50% in size
# Marburg entry inh = inhibitors of Marburg virus binding or cell entry; Potency, µM (top dose mostly 37.8 µM), most hits filed as inhibitors; 1.8% of 300,000 active; Marburg virus pseudotyped entry inhibition, cell reporter; calls by dose curve; tested in HEK293 cells
# Vaccinia mCherry = vaccinia inhibition (mCherry reporter); Vaccinia virus mCherry reporter infection, fluorescence; Potency, µM (top dose mostly 36.5 µM), actives largely listed as inhibitors; 0.63% of 310,000 active; calls by dose curve; tested in A549 cells; note: nearly all actives have a fitted effect of over 35% in size
# A number is an active result; – = inactive; ? = inconclusive; · = no result shown.
SMILES,HCV inh,FMDV inh,VACV Venus inh,LASV entry inh,Marburg entry inh,Vaccinia mCherry
N=c1c(C(=O)NCC2CCCO2)cc2c(=O)n3ccccc3nc2n1Cc1ccccc1Cl (centres undefined),?,–,–,?,11µM,–
O=C(NNC(=O)c1ccccc1OCc1ccc(F)cc1)c1ccccc1O,6.3µM,–,?,?,?,?
CCN1CCN(c2oc(/C=C/c3ccc(OC)c(OC)c3)nc2C#N)CC1,·,–,–,–,–,–
O=C(N/N=C/c1ccccc1F)c1csc2c1CCCC2,–,–,–,11µM,–,–
COc1ccccc1S(=O)(=O)N[C@@H]1CC[C@@H](CCn2cc(C3CC3)nn2)O[C@@H]1CO,·,–,–,·,·,–
CCCn1c2c(c(O)c(C(=O)Nc3ncccc3C)c1=O)CCCC2,11µM,–,·,–,–,·
COc1cc(CN2CCC3(CCC(CNC(=O)c4ccco4)O3)CC2)cc(OC)c1 (centres undefined),·,–,–,·,·,–
CN(C)S(=O)(=O)c1cccc(NC(=O)c2ccccc2OCc2ccc(F)cc2)c1,6.3µM,–,–,?,–,–
C=CCC(=O)N(CC)CC1CCCN(CCc2cccc(F)c2)C1 (centres undefined),–,–,·,·,·,·
CCCCOc1ccccc1CC1C(=O)Nc2ccc(Br)cc21 (centres undefined),·,·,·,–,?,·
COc1ccc(C(=O)C2CCCN(C(=O)c3noc4c3CCCC4)C2)c(C)c1 (centres undefined),?,–,–,?,?,?
CC(NC(=O)c1ccc(N(C)C)cc1)C(c1cccs1)N1CCN(C)CC1 (centres undefined),10µM,·,–,–,–,–
OCCCCNCc1ccc(OCc2ccc(Cl)cc2Cl)cc1,6.31µM,·,?,?,5.8µM,28.2µM
COc1ccc(CCNC(=O)c2ccc3c(c2)N(Cc2ccc(C)cc2)CCS3)cc1OC,8.9µM,?,–,?,?,–
COc1ccc(NC(=O)c2nnn(-c3ccc(C(C)C)cc3)c2C)c(OC)c1,·,–,–,–,–,–
COc1ccc(-n2c(C)cc(/C=C3\SC(=S)N(Cc4ccco4)C3=O)c2C)cc1,?,–,–,–,–,–
Cc1cccc(CN2CCc3nnc(C(C)NC(=O)C4CCOCC4)n3CC2)c1 (centres undefined),·,–,–,·,·,–
CC1(C)CC1C(=O)Nc1ccc([N+](=O)[O-])cc1Br (centres undefined),?,–,–,–,–,–
CCOC(=O)c1c(NC(=O)COC)sc(C(C)=O)c1C,28µM,–,–,–,–,–
O=C(N/N=C/c1ccccc1F)c1ccccc1OCc1ccccc1,10µM,–,–,–,–,–
Cc1ccc2nc(SCC(=O)NC3CCCc4ccccc43)[nH]c2c1 (centres undefined),11µM,–,?,?,?,?
CSc1cccc(NC(=O)CSc2ncccc2C(=O)Oc2cccc([N+](=O)[O-])c2)c1,–,–,–,–,–,–
COC(=O)C(Cc1cc(Br)c(OC)c(Br)c1O)=NO,·,·,·,·,–,·
OC(CNC1CCCCC1)COCCOc1ccc(Br)cc1 (centres undefined),7.9µM,?,–,–,?,–
C=CCN1CCc2cccc3c2C1Cc1ccc(O)c(O)c1-3 (centres undefined),·,–,–,·,11µM,–
SMILES,HCV inh,FMDV inh,VACV Venus inh,LASV entry inh,Marburg entry inh,Vaccinia mCherry
O=C1CC(c2ccccc2)Cc2[nH]c(=O)c(-c3nc(-c4ccc(F)cc4)cs3)cc21 (centres undefined),·,–,–,–,?,–
COc1cccc(C2=NC(C)(C)NC(c3ccccc3O)C2)c1 (centres undefined),–,–,–,–,–,–
COc1cc(/C=N/NC(=O)c2nnn(-c3nonc3N)c2C(C)C)ccc1OCc1ccccc1,14.1µM,?,·,·,·,·
O=C(c1nc[nH]c1C(=O)N1CCN(c2ccccc2)CC1)N1CCN(c2ccccc2)CC1,3.55µM,–,–,·,·,–
Fc1cccc(Cl)c1Cn1nnc2c(NCc3ccncc3)ncnc21,10µM,?,–,?,–,–
CO[C@H]1C=CO[C@@]2(C)Oc3c(C)c(O)c4c(O)c(c(C=NN5CCN(C)CC5)c(O)c4c3C2=O)NC(=O)C(C)=CC=C[C@H](C)[C@H](O)[C@@H](C)[C@@H](O)[C@@H](C)[C@H](OC(C)=O)[C@H]1C,·,–,·,·,·,·
CS(=O)(=O)N1CCN(c2nnc(-c3ccccc3)c3ccccc23)CC1,–,–,·,–,?,·
CCOC(=O)CNc1nc(-c2ccncc2)nc2ccccc12,?,–,–,–,11µM,–
Cc1cccc(-c2cc3nc4c(c(NCc5ccco5)n3n2)CCCC4)c1,7.08µM,·,–,?,?,–
O=C(CN1CCOCC1)Nc1ccccc1Sc1ccccc1,–,–,–,–,–,–
CC(C)(C)C(=O)N1CCN(c2ccc(NC(=O)c3ccc4c(c3)OCCO4)cc2)CC1,10µM,32µM,–,?,?,–
COCCCNC(=O)CSc1nc2c(sc3ccccc32)c(=O)n1CCc1ccc(OC)c(OC)c1,·,–,–,–,·,–
CCN(CC)c1nc2c(S(=O)(=O)c3cccc(Cl)c3)nnn2c2ccsc12,·,–,–,–,·,?
COC(=O)Cn1cnc2c(Cl)nc(F)nc21,5.6µM,?,–,·,–,–
COc1ccc(CNCCC2(Cc3ccccc3)CC(C)N(C)CC2C)cc1OC (centres undefined),7.9µM,–,·,·,·,·
CCN(CC)c1ccc(-c2nc3cnccn3c2NC2CCCC2)cc1,32µM,–,·,–,?,·
Cc1ccc(Cn2c(SCc3cccnc3)nc3c2c(=O)n(C)c(=O)n3C)cc1,?,·,–,–,–,–
Cc1ccc(Cc2c(C)c(C#N)c3[nH]c4ccccc4n3c2=O)cc1,11µM,?,·,·,·,·
c1ccc(CCNc2nc(-c3ccccn3)nc3ccccc23)cc1,2.8µM,?,–,?,?,–
N=C1Sc2ccccc2C2=NCCCN12,·,·,·,·,1.6µM,·
CCN(CC)C1CCN(C(=O)c2ccc(OC3CCN(C(=O)CCOC)CC3)cc2)C1 (centres undefined),·,–,–,·,·,–
Cc1cnc(SCc2ccccn2)nc1C1CCCN(C(=O)c2ccc3c(c2)OCO3)C1 (centres undefined),·,–,–,·,·,–
O=C(NCC1CCCO1)C1CCN(C2CCN(CCCC3CCCC3)CC2)CC1 (centres undefined),10µM,–,·,·,·,·
CCCN(CCC)c1nc(-c2ccccc2F)nc2ccccc12,·,?,–,–,·,–
O=C(NCC(c1ccco1)N1CCCC1)c1sc2ccccc2c1Cl (centres undefined),?,–,·,·,·,·
COC(=O)c1ccc2nc(-c3ccc(OC)c(OC)c3)c(Cc3ccc(OC)cc3C)n2c1,·,–,–,·,·,–
O=C(C[n+]1cccc(Cl)c1)c1ccc(F)cc1,·,·,–,·,·,–
